Several values for one entry are separate records, joined by “and”; a condition that tells them apart may be missing. Equal values may be shown once. Some compounds were tested as several samples or in several runs, with calls that do not always agree. Activity calls are given as the source filed them. Unless noted, calls come from the whole dose curve; as a rule, active = well fitted curve in the direction sought with a large enough effect in the repeat runs; inconclusive = weak or mixed curves; inactive = no such curve, though single readings can be large; an effect the other way counts as inactive or inconclusive.
What was measured:
[1] = tested on: thyroid hormone receptor (rat, GH3 cells); assay: qHTS assay to identify small molecule agonists of the thyroid receptor (TR) signaling pathway (AID 743066; calls by dose curve)
[2] = qHTS assay to identify small molecule antagonists of the estrogen receptor alpha (ER-alpha) signaling pathway - cell viability counter screen (AID 743074; calls by dose curve;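 note: HEK293 cells carrying ER-alpha-UAS-bla reporter stimulated with 17beta-estradiol; nearly all actives have a fitted effect of over 45% in size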; note: potency is the fitted concentration of half-maximal effect)
[3] = molecular target: Estrogen receptor (Homo sapiens) (UniProt P03372); assay: qHTS assay to identify small molecule agonists of the estrogen receptor alpha (ER-alpha) signaling pathway (AID 743075; calls by dose curve;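 note: HEK293 GripTite cells with ER-alpha and UAS-driven beta-lactamase reporter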; note: potency is the fitted concentration of half-maximal effect)
[4] = molecular target: Estrogen receptor (Homo sapiens) (UniProt P03372); assay: qHTS assay to identify small molecule agonists of the estrogen receptor alpha (ER-alpha) signaling pathway using the BG1 cell line (AID 743079); note: nearly all actives have a fitted effect of over 20% in size; note: potency is the fitted concentration of half-maximal effect
[5] = qHTS assay to identify small molecule antagonists of the estrogen receptor alpha (ER-alpha) signaling pathway using the BG1 cell line - cell viability counter screen (AID 743081);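 note: compound given together with 17beta-estradiol as the ER stimulus; nearly all actives have a fitted effect of over 45% in size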; note: potency is the fitted concentration of half-maximal effect
Aromatase (Homo sapiens) = Aromatase (Homo sapiens) (UniProt P11511); assay: qHTS assay to identify aromatase inhibitors (AID 743083); note: nearly all actives have a fitted effect of over 55% in size; note: potency is the fitted concentration of half-maximal effect
[6] = qHTS assay to identify small molecule that activate the aryl hydrocarbon receptor (AhR) signaling pathway - cell viability counter screen (AID 743086); note: nearly all actives have a fitted effect of over 45% in size; note: potency is the fitted concentration of half-maximal effect
Procedure, shortened: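 HepG2-AhR-luc (HG2L7.5c1) cells, 4000/well, treated 24 h at 37 C with compound; viability measured as CellTiter-Fluor fluorescence after 30 min in the same wells as the luciferase read.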

[7] = molecular target: Peroxisome proliferator-activated receptor gamma (Homo sapiens) (UniProt P37231); assay: qHTS assay to identify small molecule agonists of the peroxisome proliferator-activated receptor gamma (PPARg) signaling pathway (AID 743094; active = well fitted activation curve with a large enough effect in the signal ratio in the repeat runs, not every such curve was filed as active; inconclusive = weak or mixed curves, or effect the other way; inactive = no such curve, though single readings can be large or run the other way; the % refers to the signal ratio; note: potency is the fitted concentration of half-maximal effect)
Procedure, shortened: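 Compounds dissolved in DMSO were added to PPARg UAS-bla HEK293H cells for 17 h at 37C, and reporter expression was quantified by fluorescence intensity after 1 h with LiveBLAzer B/G FRET substrate.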

[8] = molecular target: Peroxisome proliferator-activated receptor gamma (Homo sapiens) (UniProt P37231); assay: qHTS assay to identify small molecule antagonists of the peroxisome proliferator-activated receptor gamma (PPARg) signaling pathway (AID 743191; calls by dose curve; note: potency is the fitted concentration of half-maximal effect; nearly all actives have a fitted effect of over 30% in size)
Procedure, shortened: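 GeneBLAzer PPARg UAS-bla HEK293H cells, 5 h post-plating, exposed to compounds 17 h at 37C. LiveBLAzer B/G FRET substrate added for 1 h at room temperature; beta-lactamase reporter read by fluorescence intensity.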

[9] = qHTS assay for small molecule agonists of the antioxidant response element (ARE) signaling pathway - cell viability counter screen (AID 743203; calls by dose curve; note: nearly all actives have a fitted effect of over 55% in size; note: potency is the fitted concentration of half-maximal effect)
Procedure, shortened: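 Following 16 hrs of compound treatment at 37C, HepG2 cells with an ARE-controlled beta-lactamase gene were lysed with CellTiter-Glo. Luminescence was read after 30 min at room temperature.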

[10] = qHTS assay to identify small molecule antagonists of the thyroid receptor (TR) signaling pathway (AID 743065); note: nearly all actives have a fitted effect of over 55% in size; note: potency is the fitted concentration of half-maximal effect
Procedure, shortened: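 GH3.TRE-Luc rat pituitary cells (two TREs driving luciferase) were dosed with compound, then stimulated with 1 nM T3 (final) for 23.5 h at 37 C. ONE-Glo luminescence was the read-out, with CellTiter-Fluor fluorescence as the cytotoxicity counter-screen.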

[11] = qHTS assay to identify aromatase inhibitors - cell viability counter screen (AID 743084);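 note: cells stimulated with testosterone during compound exposure; nearly all actives have a fitted effect of over 55% in size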; note: potency is the fitted concentration of half-maximal effect
[12] = qHTS assay for small molecule agonists of the antioxidant response element (ARE) signaling pathway (AID 743202; active = well fitted activation curve with a large enough effect in the signal ratio in the repeat runs, not every such curve was filed as active; inconclusive = weak or mixed curves, or effect the other way; inactive = no such curve, though single readings can be large or run the other way; the % refers to the signal ratio; note: potency is the fitted concentration of half-maximal effect)
Procedure, shortened: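 Agonist mode reporter screen: HepG2 cells with ARE-controlled beta-lactamase are incubated with test compounds for 16 h at 37 C, and beta-lactamase activity is measured as fluorescence of cleaved B/G FRET substrate.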

[13] = qHTS assay for small molecule activators of the heat shock response signaling pathway - cell viability counter screen (AID 743209); note: nearly all actives have a fitted effect of over 50% in size; note: potency is the fitted concentration of half-maximal effect
Procedure, shortened: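 Readout: CellTiter-Glo luminescence, 30 min at room temperature. System: HSE-bla HeLa cells, 1500/well, plated overnight. Treatment: compounds in DMSO, 5 h at 37 C.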

[14] = qHTS assay for small molecule activators of the heat shock response signaling pathway (AID 743210; active = well fitted activation curve with a large enough effect in the signal ratio in the repeat runs, with a control signal flat, not every such curve was filed as active; inconclusive = weak or mixed curves; the % refers to the signal ratio; note: potency is the fitted concentration of half-maximal effect;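 for activation: HeLa cells with beta-lactamase reporter driven by heat shock elements; series mostly up to about 63 µM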)
Procedure, shortened: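 Quantitative high-throughput format using an engineered HeLa line in which heat shock response elements drive beta-lactamase; after 5 h with compound, cells received a B/G FRET substrate and fluorescence was read.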

[15] = molecular target: Aryl hydrocarbon receptor (Homo sapiens) (UniProt P35869); assay: qHTS assay to identify small molecule that activate the aryl hydrocarbon receptor (AhR) signaling pathway (AID 743085); note: nearly all actives have a fitted effect of over 15% in size; note: potency is the fitted concentration of half-maximal effect;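 for activation: HG2L7.5c1 human HepG2 liver cells with stably integrated DRE-driven firefly reporter; series mostly up to about 70 µM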
Procedure, shortened: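 HepG2 cells stably carrying a 20-DRE firefly luciferase reporter (HG2L7.5c1) treated with compound for 24 hr at 37C. Luciferase read by ONE-Glo luminescence, with CellTiter-Fluor viability read first.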

[16] = qHTS assay to identify small molecule antagonists of the estrogen receptor alpha (ER-alpha) signaling pathway using the BG1 cell line (AID 743080; calls by dose curve;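 note: BG1 cells stimulated with 17beta-estradiol alongside compound; nearly all actives have a fitted effect of over 25% in size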; note: potency is the fitted concentration of half-maximal effect)
Procedure, shortened: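 Luciferase inhibition measured with ONE-Glo after 30 min at RT in BG1Luc4E2 cells given test compounds and 17beta-estradiol for 21.5 h at 37 C; CellTiter-Fluor viability read in the same wells beforehand.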

[17] = qHTS assay to identify small molecule antagonists of the peroxisome proliferator-activated receptor gamma (PPARg) signaling pathway - cell viability counter screen (AID 743194); conditions: Potency: co-treated with 50 nM rosiglitazone unless noted; note: nearly all actives have a fitted effect of over 55% in size; note: potency is the fitted concentration of half-maximal effect
Procedure, shortened: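 Cytotoxicity counter screen in PPARg-bla HEK293H cells, same wells as reporter assay. Compounds plus 50 nM rosiglitazone (final) for 17 h at 37 C, then viability read by CellTiter-Glo luminescence.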

Measured: Potency

Aryl hydrocarbon receptor (Homo sapiens), sequence (P35869 whole entry, looked up): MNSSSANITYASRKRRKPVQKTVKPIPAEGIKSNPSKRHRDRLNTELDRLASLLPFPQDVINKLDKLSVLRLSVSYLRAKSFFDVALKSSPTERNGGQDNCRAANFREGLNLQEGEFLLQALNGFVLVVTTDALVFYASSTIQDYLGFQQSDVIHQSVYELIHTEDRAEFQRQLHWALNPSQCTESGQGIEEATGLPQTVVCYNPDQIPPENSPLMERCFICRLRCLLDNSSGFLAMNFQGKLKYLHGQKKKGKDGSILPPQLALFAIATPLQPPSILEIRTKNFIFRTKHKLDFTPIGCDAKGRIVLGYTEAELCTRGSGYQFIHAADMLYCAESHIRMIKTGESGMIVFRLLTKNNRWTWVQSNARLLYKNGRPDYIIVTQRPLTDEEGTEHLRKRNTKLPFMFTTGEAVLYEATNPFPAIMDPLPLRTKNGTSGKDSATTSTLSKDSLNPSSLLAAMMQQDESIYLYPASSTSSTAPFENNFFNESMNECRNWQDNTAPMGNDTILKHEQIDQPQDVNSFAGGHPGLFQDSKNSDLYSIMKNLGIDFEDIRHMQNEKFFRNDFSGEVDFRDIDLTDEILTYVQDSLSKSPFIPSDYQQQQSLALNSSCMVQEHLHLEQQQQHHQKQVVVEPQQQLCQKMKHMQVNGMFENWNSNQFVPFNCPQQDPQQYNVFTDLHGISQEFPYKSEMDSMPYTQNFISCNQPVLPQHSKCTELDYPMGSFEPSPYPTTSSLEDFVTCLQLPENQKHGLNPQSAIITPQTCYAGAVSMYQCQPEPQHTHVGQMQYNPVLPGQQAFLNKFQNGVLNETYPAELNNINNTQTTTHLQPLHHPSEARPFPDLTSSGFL
Aromatase (Homo sapiens), sequence (P11511 whole entry, looked up): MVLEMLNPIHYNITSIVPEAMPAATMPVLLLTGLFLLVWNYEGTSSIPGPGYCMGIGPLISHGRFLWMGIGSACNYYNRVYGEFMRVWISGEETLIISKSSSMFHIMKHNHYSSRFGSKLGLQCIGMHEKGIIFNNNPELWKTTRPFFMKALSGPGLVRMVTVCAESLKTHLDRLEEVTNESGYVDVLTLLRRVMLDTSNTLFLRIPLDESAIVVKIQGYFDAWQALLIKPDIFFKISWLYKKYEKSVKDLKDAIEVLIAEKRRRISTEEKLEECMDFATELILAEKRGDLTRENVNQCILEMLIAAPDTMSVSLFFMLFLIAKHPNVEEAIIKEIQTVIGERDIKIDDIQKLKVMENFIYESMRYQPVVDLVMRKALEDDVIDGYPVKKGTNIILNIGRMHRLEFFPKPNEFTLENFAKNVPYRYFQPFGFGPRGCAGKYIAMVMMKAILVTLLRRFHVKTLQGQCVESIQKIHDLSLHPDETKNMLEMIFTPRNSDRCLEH
Estrogen receptor (Homo sapiens), sequence (P03372 whole entry, looked up): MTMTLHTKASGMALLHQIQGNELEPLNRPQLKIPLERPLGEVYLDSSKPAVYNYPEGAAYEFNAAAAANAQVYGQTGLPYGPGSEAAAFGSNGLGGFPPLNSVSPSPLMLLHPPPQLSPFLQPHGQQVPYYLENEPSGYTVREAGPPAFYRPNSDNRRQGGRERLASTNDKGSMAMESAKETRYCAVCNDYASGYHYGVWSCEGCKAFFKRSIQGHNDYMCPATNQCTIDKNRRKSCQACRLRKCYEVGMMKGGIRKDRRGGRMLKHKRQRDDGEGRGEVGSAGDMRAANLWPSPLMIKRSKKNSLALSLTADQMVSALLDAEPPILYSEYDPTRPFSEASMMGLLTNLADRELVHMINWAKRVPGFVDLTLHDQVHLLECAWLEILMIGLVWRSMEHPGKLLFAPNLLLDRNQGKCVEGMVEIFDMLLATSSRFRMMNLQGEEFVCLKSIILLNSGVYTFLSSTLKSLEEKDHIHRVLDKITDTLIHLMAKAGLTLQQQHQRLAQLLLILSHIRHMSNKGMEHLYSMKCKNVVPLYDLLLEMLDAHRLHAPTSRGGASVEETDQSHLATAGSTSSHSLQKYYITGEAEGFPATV
Peroxisome proliferator-activated receptor gamma (Homo sapiens), sequence (P37231 whole entry, looked up): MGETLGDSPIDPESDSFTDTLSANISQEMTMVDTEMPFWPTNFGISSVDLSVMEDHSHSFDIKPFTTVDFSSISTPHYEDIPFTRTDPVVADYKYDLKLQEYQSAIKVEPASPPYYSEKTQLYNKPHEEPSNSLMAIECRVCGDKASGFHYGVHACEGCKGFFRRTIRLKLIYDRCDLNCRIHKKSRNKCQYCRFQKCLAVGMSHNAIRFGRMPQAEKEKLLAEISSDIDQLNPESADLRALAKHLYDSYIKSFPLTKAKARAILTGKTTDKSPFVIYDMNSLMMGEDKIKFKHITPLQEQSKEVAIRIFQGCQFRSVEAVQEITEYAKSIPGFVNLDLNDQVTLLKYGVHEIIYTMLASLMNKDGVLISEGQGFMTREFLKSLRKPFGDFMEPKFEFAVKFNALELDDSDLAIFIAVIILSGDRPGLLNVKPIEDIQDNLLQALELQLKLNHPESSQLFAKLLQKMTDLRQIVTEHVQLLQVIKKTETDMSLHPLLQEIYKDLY

CC(=O)/C=C/c1ccc2c(c1)OCO2
inactive: [1] | [2] | [3] | [4] | [5] | Aromatase (Homo sapiens) | [6] | [7] | [9]
active: [8] 12.4 µM

O=c1[nH]c2ccccc2n1CCCN1CCC(n2c(=O)[nH]c3cc(Cl)ccc32)CC1
inactive: [5] | Aromatase (Homo sapiens) | [11] | [12] | [9] | [13] | [14]
active: [10] 26.6 µM

CC(C)N1C(=O)N(c2ccccc2)CSC1=NC(C)(C)C
inactive: [2] | [3] | [5] | [15] | [6]

CC(C)Oc1cccc(NC(=O)c2ccccc2C(F)(F)F)c1
inactive: [1] | [3] | [4] | [16] | [11] | [6] | [7] | [9] | [14]
active: [15] 9.97 µM

COc1cccc2c1C(=O)c1c(O)c3c(c(O)c1C2=O)C[C@@](O)(C(=O)CO)CC3OC1CC(N2CCOC(OC)C2)C(O)C(C)O1 (stereo partly drawn)
active: [9] 9.44 µM
inactive: [14]

Nc1ccccc1C(=O)OC/C=C/c1ccccc1
active: [15] 61.3 µM | [9] 68.7 µM | [13] 34.8 µM
inactive: [1] | [2] | [3] | [5] | Aromatase (Homo sapiens) | [11] | [6] | [7]

O=S(=O)(c1ccc(Cl)cc1)c1ccc(Cl)cc1
inactive: [10] | [1] | [3] | [5] | [15] | [6] | [7] | [9] | [13]
active: [16] 24.6 µM

CCCCOCN(C(=O)CCl)c1c(CC)cccc1CC
active: [10] 61.1 µM | Aromatase (Homo sapiens) 61.1 µM | [9] 48.6 µM
inactive: [2] | [3] | [16] | [5] | [15] | [6] | [17] | [13]

O=c1c(C2CC(c3ccc(-c4ccc(Br)cc4)cc3)Cc3ccccc32)c(O)sc2ccccc12 (stereo not drawn)
active: [17] 13.3 µM | [9] 33.5 µM

O=C(CCCN1CCC2(CC1)C(=O)NCN2c1ccccc1)c1ccc(F)cc1
active: Aromatase (Homo sapiens) 29.8 µM | [12] 2.98 µM
inactive: [1] | [3] | [7] | [13] | [14]

c1ccc2cc3c(cc2c1)-c1cccc2cccc-3c12
inactive: [10] | [1] | [2] | [4] | Aromatase (Homo sapiens) | [6] | [17] | [9] | [13]
active: [16] 0.269 µM | [15] 0.12 µM | [14] 5.21 µM

CCOC(=O)C1(c2ccccc2)CCN(CCC(C#N)(c2ccccc2)c2ccccc2)CC1
inactive: [1] | [16] | [5] | Aromatase (Homo sapiens) | [11] | [15] | [9] | [13]
inactive and 59.6 µM (active): [6]
active: [10] 9.44 µM and 15 µM | [3] 53.5 µM [inconclusive]

Clc1ccc(CSC(Cn2ccnc2)c2ccc(Cl)cc2Cl)cc1 (stereo not drawn)
active: Aromatase (Homo sapiens) 2.85 µM | [17] 29.8 µM | [9] 29.8 µM | [13] 29.8 µM
inactive: [1] | [2] | [16] | [5] | [11] | [15] | [6] | [7]

O=c1[nH]c2ccccc2n1C1CCN(CCCC(c2ccc(F)cc2)c2ccc(F)cc2)CC1
inactive and 30.6 µM (active): Aromatase (Homo sapiens)
active: [2] 26.8 µM and 54.9 µM | [5] 54.5 µM | [11] 54.5 µM | [8] 34.7 µM | [17] 24.5 µM [setting not given] | [9] 24.3 µM and 33.5 µM | [13] 24.5 µM and 13.3 µM
inactive: [3] | [15] | [6] | [7]

COP(=O)(OC)SCn1c(=O)oc2cc(Cl)cnc21
active: Aromatase (Homo sapiens) 19.3 µM | [15] 43.3 µM | [9] 48.6 µM
inactive: [10] | [1] | [2] | [3] | [4] | [5] | [6] | [7] | [17] | [14]

CC1CCC(C(C)C)C(OC(=O)c2ccccc2N)C1 (stereo not drawn)
active: [3] 7.56 µM [inconclusive] and 6.82 µM [inconclusive] | [4] 3.35 µM and 2.69 µM
inactive and 60.3 µM (active): Aromatase (Homo sapiens)
inactive and 47.9 µM (active): [11]
inactive: [1] | [2] | [16] | [5] | [15] | [6] | [7] | [9]

OC(c1ccc(Cl)cc1)(c1ccc(Cl)cc1)C(Cl)(Cl)Cl
active: Aromatase (Homo sapiens) 61.1 µM | [11] 61.1 µM | [17] 15.5 µM | [9] 43.3 µM
inactive: [1] | [2] | [5] | [6]

Oc1ccc2ccc3cccc4ccc1c2c34
inactive: [2] | [5] | [6] | [13]

CCC(C)(C)C(=O)OC1=C(c2ccc(Cl)cc2Cl)C(=O)OC12CCCCC2
active: [10] 54.5 µM | [4] 54.5 µM | [7] 1.74 µM | [9] 30.6 µM | [13] 54.9 µM
inactive: [1] | [2] | [3] | [5] | Aromatase (Homo sapiens) | [11] | [15] | [6]
